PubChem BioAssay (EPA / NIEHS)
Active and inactive are the calls of the source. How the source made its calls: active means hit-call score of the fitted dose curve at least 0.9, where 1 is the maximum; inactive means score below 0.9.

Experiments:
[1] = BSK_CASM3C_SRB: Viability Assessment in the BioMAP Diversity Plus: CASM3C Assay (AID 2283050); settings: primary human coronary artery smooth muscle cells;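 further: total protein by SRB staining as cytotoxicity measure in parallel cultures; cells exposed to compound for 24 h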
[2] = read-out: Thrombomodulin, THBD (gene 7056); test: BSK_CASM3C_Thrombomodulin: BioMAP Diversity Plus: CASM3C Assay for Thrombomodulin Biomarker Activity (AID 2283051); settings: primary human coronary artery smooth muscle cells; actives raise or lower the signal;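 further: thrombomodulin protein level measured by ELISA 24 h after dosing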
[3] = read-out: Tissue Factor, F3 (gene 2152); test: BSK_CASM3C_TissueFactor: BioMAP Diversity Plus: CASM3C Assay for Tissue Factor Biomarker Activity (AID 2283052); settings: primary human coronary artery smooth muscle cells; actives raise or lower the signal;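 further: cell surface tissue factor protein level read by ELISA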
[4] = read-out: Interferon-gamma inducible Protein 10 (IP10), CXCL10 (gene 3627); test: BSK_hDFCGF_IP10: BioMAP Diversity Plus: hDFCGF Assay for Interferon-gamma inducible Protein 10 (IP10) Biomarker Activity (AID 2283053); settings: primary human foreskin fibroblasts; actives raise or lower the signal
Outline: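 Chemical-treated human skin fibroblasts (primary) were sampled at 24 h for IP-10 by ELISA. Both increases and decreases relative to DMSO were scored.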

[5] = read-out: Urokinase-type plasminogen activator receptor (uPAR), PLAUR (gene 5329); test: BSK_CASM3C_uPAR: BioMAP Diversity Plus: CASM3C Assay for Urokinase-type plasminogen activator receptor (uPAR) Biomarker Activity (AID 2283054); settings: primary human coronary artery smooth muscle cells; actives raise or lower the signal;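 further: cell-surface uPAR protein level quantified by ELISA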
[6] = read-out: Vascular cell adhesion molecule 1 (VCAM1), VCAM1 (gene 7412); test: BSK_CASM3C_VCAM1: BioMAP Diversity Plus: CASM3C Assay for Vascular cell adhesion molecule 1 (VCAM1) Biomarker Activity (AID 2283055); settings: primary human coronary artery smooth muscle cells; actives raise or lower the signal;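 further: VCAM-1 protein level quantified by ELISA on the cells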
[7] = read-out: Epidermal growth factor receptor (EGFR), EGFR (gene 1956); test: BSK_hDFCGF_EGFR: BioMAP Diversity Plus: hDFCGF Assay for Epidermal growth factor receptor (EGFR) Biomarker Activity (AID 2283057); settings: primary human foreskin fibroblasts; actives raise or lower the signal
Outline: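 Cell-based multiplexed assay in primary human foreskin fibroblasts. EGFR is read by ELISA 24 h after treatment and compared with DMSO controls.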

[8] = read-out: Interleukin-8 (IL8), CXCL8 (gene 3576); test: BSK_hDFCGF_IL8: BioMAP Diversity Plus: hDFCGF Assay for Interleukin-8 (IL8) Biomarker Activity (AID 2283058); settings: primary human foreskin fibroblasts; actives raise or lower the signal
Outline: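 IL-8 levels from compound-treated primary human fibroblasts were read by ELISA at 24 h, with DMSO serving as baseline for bidirectional fitting.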

[9] = BSK_hDFCGF_Proliferation: Cell Proliferation Assessment in the BioMAP Diversity Plus: hDFCGF Assay (AID 2283059); settings: primary human foreskin fibroblasts;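 further: curves fitted for both rise and fall of signal versus DMSO baseline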
Outline: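 This proliferation readout used SRB total-protein staining of human foreskin fibroblasts […], normalized to DMSO with bidirectional curve fitting.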

[10] = read-out: Collagen III, COL3A1 (gene 1281); test: BSK_hDFCGF_CollagenIII: BioMAP Diversity Plus: hDFCGF Assay for Collagen III Biomarker Activity (AID 2283056); settings: primary human foreskin fibroblasts; actives raise or lower the signal
Outline: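 Cells: human foreskin fibroblasts, primary. Dosing followed by 24 h incubation, then ELISA for collagen III. Both increases and decreases scored relative to DMSO.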

Measured: AC50

c1ccc2c(c1)Cc1ccccc1-2
not listed: [10]
inactive: all other assays above

CC(C)(C)c1cccc(C(C)(C)C)c1O
active: [3] 20 µM | [4] 37.8 µM | [10] 35.9 µM | [8] 36.8 µM | [9] 35 µM
inactive: all other assays above

CCC(=C(c1ccc(O)cc1)c1ccc(OCCN(C)C)cc1)c1ccccc1
active: [1] 22.2 µM | [3] 15.8 µM | [4] 10.5 µM | [5] 20.3 µM | [6] 22.3 µM | [8] 12.8 µM | [9] 4.77 µM
inactive: [2] | [7]

CCOC(=O)CC(O)(CC(=O)OCC)C(=O)OCC
not listed: [10]
inactive: all other assays above

CC(C)(C)c1ccc(O)c(C(C)(C)C)c1
active: [1] 26.7 µM | [2] 35.9 µM | [3] 20 µM | [4] 10.1 µM | [5] 7.58 µM | [6] 29.1 µM | [7] 13.2 µM | [8] 12.5 µM | [9] 11.4 µM

c1ccc2c(c1)ccc1ccccc12
not listed: [10]
inactive: all other assays above

O=c1c(-c2ccc(O)cc2)coc2cc(O)ccc12
not listed: [10]
inactive: all other assays above

c1ccc2cc3c(ccc4ccccc43)cc2c1
active: [2] 2.24 µM
not listed: [10]
inactive: all other assays above

CCCCCCCCCCCCCC[N+](C)(C)C
active: [1] 5.35 µM | [2] 5.06 µM | [3] 5.36 µM | [4] 5.92 µM | [5] 5.05 µM | [6] 9.9 µM | [7] 4.98 µM | [8] 14.1 µM | [9] 1.05 µM

O=[N+]([O-])c1ccc(O)cc1
not listed: [10]
inactive: all other assays above

NC(=O)N(O)[C@@H]1C=C[C@H](Oc2cccc(Oc3ccc(F)cc3)c2)C1
active: [2] 9.41 µM | [4] 20 µM | [9] 13.3 µM
not listed: [10]
inactive: all other assays above

Nc1cccc2c(N)cccc12
active: [4] 29.1 µM | [9] 5.91 µM
not listed: [10]
inactive: all other assays above

CCCOc1sc(C(=O)N2CCC(c3cc(CN)ccc3F)CC2)c(C)c1Br
active: [1] 12.9 µM | [2] 32.6 µM | [3] 10.8 µM | [4] 10.4 µM | [5] 8.94 µM | [6] 18.6 µM | [7] 5.12 µM | [8] 7.73 µM | [9] 3.1 µM

NC(=O)N1C(=O)C(C(=O)c2cc(Cl)cs2)c2cc(F)c(Cl)cc21 (stereo unspecified)
active: [1] 23.8 µM | [4] 5.92 µM | [5] 27.3 µM | [6] 5.41 µM | [8] 16.6 µM | [9] 1.54 µM
inactive: [2] | [3] | [7]

Oc1cc2ccccc2c2ccccc12
active: [1] 11.2 µM | [3] 10.5 µM | [4] 2 µM | [5] 11.2 µM | [6] 8.3 µM | [8] 3.94 µM | [9] 1.56 µM
inactive: [2] | [7]

CN1CCC[C@H]1c1cccnc1
not listed: [10]
inactive: all other assays above

COCC(C)O (stereo unspecified)
not listed: [10]
inactive: all other assays above

CC(O)CO (stereo unspecified)
not listed: [10]
inactive: all other assays above

CCCCOCCO
not listed: [10]
inactive: all other assays above

Cc1oc(-c2ccccc2)nc1CCOc1ccc(C[C@H](Nc2ccccc2C(=O)c2ccccc2)C(=O)O)cc1
active: [1] 32.3 µM | [4] 3.35 µM | [5] 31.2 µM | [6] 32.8 µM | [7] 1.85 µM | [8] 7.44 µM | [9] 1.81 µM
inactive: [2] | [3]

N#C[C@@H]1CC(F)(F)CN1C(=O)CNC1CC2CCC(C1)N2c1ncccn1 (stereo partly specified)
not listed: [10]
inactive: all other assays above

Cc1cc(C)c(O)c(C)c1
not listed: [10]
inactive: all other assays above

OC1CCCCC1
not listed: [10]
inactive: all other assays above

CC(=O)NC1(c2cccc(F)c2)CCN(CC[C@@]2(c3ccc(Cl)c(Cl)c3)CN(c3ccccc3)C(=O)CO2)CC1
inactive: [3] | [6] | [7]
active: [1] 23.8 µM | [2] 26.1 µM | [4] 28.2 µM | [5] 16.6 µM | [8] 25.9 µM | [9] 13.4 µM

CC1=C(/C=C/C(C)=C/C=C/C(C)=C/C(=O)O)C(C)(C)CCC1
inactive: [3] | [5] | [7]
active: [2] 8.15 µM | [4] 30.2 µM | [6] 20 µM | [10] 15 µM | [8] 38.9 µM | [9] 7.76 µM

COCC(C)OCC(C)O (stereo unspecified)
not listed: [10]
inactive: all other assays above

CN(C)C=O
not listed: [10]
inactive: all other assays above

CCCCCCCCCCCCN1CCCC1=O
inactive: [3] | [5] | [6] | [7]
active: [1] 27.4 µM | [2] 27.9 µM | [4] 30.9 µM | [8] 34.6 µM | [9] 14.6 µM

CCN(CC)CCNc1ccc(CNC=O)c2sc3ccc(OC)cc3c(=O)c12
active: [1] 26.3 µM | [2] 31.2 µM | [3] 5.33 µM | [4] 15.5 µM | [5] 11.1 µM | [6] 12 µM | [8] 33.7 µM | [9] 6.31 µM
inactive: [7]

NCC(F)(F)C(F)(F)C(F)(F)C(F)(F)C(F)(F)C(F)(F)C(F)(F)F
not listed: [10]
inactive: all other assays above

Oc1cccc(O)c1
not listed: [10]
inactive: all other assays above

O=C(O)Cc1cc(I)c(Oc2cc(I)c(O)c(I)c2)c(I)c1
active: [4] 8.02 µM | [6] 13.4 µM | [7] 7.78 µM | [8] 22.2 µM | [9] 13.4 µM
inactive: [1] | [2] | [3] | [5]

Cc1cc(CCN2CCN(c3nsc4ccccc34)CC2)cc2c1NC(=O)CC2(C)C
inactive: [7]
active: [1] 36.5 µM | [2] 33.9 µM | [3] 29.6 µM | [4] 11.5 µM | [5] 31.1 µM | [6] 29.4 µM | [8] 11.3 µM | [9] 7.83 µM

CC(C)(C)c1cc(C(C)(C)C)c(O)c(C(C)(C)C)c1
active: [2] 6.88 µM | [4] 32.8 µM | [8] 31.5 µM | [9] 10.8 µM
not listed: [10]
inactive: all other assays above

O=C(OCCOCCOC(=O)c1ccccc1)c1ccccc1
not listed: [10]
inactive: all other assays above
